Data: PubChem BioAssay (NCI)
Compounds without any hit were thinned out: in the full panel of roughly 83,000, 20% have a hit.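 Cells were grown in 96-well plates and exposed to the test compound at a single concentration for 48 hours; results are reported as percent growth, with values below 10 considered active.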 Values without a mark were called inactive. Calls of active or inactive are those of the source.

Tests used:
Experiment in all cases: NCI-60 one-dose screen, 48 h (100 = growth as untreated, 0 = no growth, -100 = all killed)
NCI-H226 lung = conditions: 10 µM
NCI-H322M lung = conditions: 10 µM
HOP-62 NSCLC = conditions: 10 µM
NCI-H460 lung = conditions: 10 µM
A549/ATCC NSCLC = conditions: 10 µM
COLO 205 colon = conditions: 10 µM
DU-145 prostate = conditions: 10 µM
K-562 leukemia = conditions: 10 µM
SF-539 CNS = conditions: 10 µM
M14 melanoma = conditions: 10 µM
HCT-15 colon = conditions: 10 µM
HT29 colon = conditions: 10 µM
SNB-75 CNS = conditions: 10 µM
U251 CNS = conditions: 10 µM
LOX IMVI melanoma = conditions: 10 µM
MOLT-4 leukemia = conditions: 10 µM
SR leukemia = conditions: 10 µM
RPMI-8226 leukemia = conditions: 10 µM
SK-OV-3 ovarian = conditions: 10 µM
MDA-MB-468 breast = conditions: 10 µM unless noted

| Compound | growth (NCI-H226 lung) | growth (NCI-H322M lung) | growth (HOP-62 NSCLC) | growth (NCI-H460 lung) | growth (A549/ATCC NSCLC) | growth (COLO 205 colon) | growth (DU-145 prostate) | growth (K-562 leukemia) | growth (SF-539 CNS) | growth (M14 melanoma) | growth (HCT-15 colon) | growth (HT29 colon) | growth (SNB-75 CNS) | growth (U251 CNS) | growth (LOX IMVI melanoma) | growth (MOLT-4 leukemia) | growth (SR leukemia) | growth (RPMI-8226 leukemia) | growth (SK-OV-3 ovarian) | growth (MDA-MB-468 breast) |
| --- | --- | --- | --- | --- | --- | --- | --- | --- | --- | --- | --- | --- | --- | --- | --- | --- | --- | --- | --- | --- |
| O=C(CSc1nc2ccccc2c(=O)n1-c1ccc(Cl)cc1)Nc1ccc(-c2nc3ccccc3[nH]2)cc1 | 30.1% | 37.5% | 5.56% (active) | -12.6% (active) | -16.8% (active) | -12% (active) | -8.05% (active) | 2.71% (active) | -29.4% (active) | -36.6% (active) | -7.08% (active) | -38.9% (active) | -39.1% (active) | -61.4% (active) | -88.2% (active) | -7.88% (active) | -15.2% (active) | 22.4% | 94.2% | -41.7% (active) |
| CC1(C)CC(=O)C2=C(C1)N(Cc1ccc(C(=O)O)cc1)C1=C(C(=O)CC(C)(C)C1)C2c1ccc(Cl)cc1 | 108% | 93.7% | 101% | 104% | 99.3% | 121% | 113% | 103% | 110% | 101% | 98.4% | 112% | 94.5% | 105% | 61.7% | 92.9% | 99.6% | 113% | 101% | 103% |
| O=C(Nc1ccc(Oc2ncnc3scc(Nc4n[nH]c(=S)s4)c23)cc1)C1(C(=O)Nc2cccc(C(F)(F)F)c2)CC1 | 72.2% | 101% | 92.8% | 81.9% | 92.5% | 101% | 106% | 102% | 96.1% | 103% | 95.4% | 112% | 104% | 110% | 30.4% | 106% | 85% | 110% | 93.7% | -10.1% (active) |
